Source: PubChem BioAssay (National Center for Advancing Translational Sciences (NCATS))
Shown are actives, neighbours in structure and some others; about 19% of the full set was active somewhere.
KB-3-1 tox = kills parental KB-3-1 adenocarcinoma cells. KB-3-1 viability, CellTiter-Glo ATP luminescence, 72 h. Potency, µM (doses to about 46.1 µM), most hits filed as cytotoxic. 1.4% of 400,000 active. AID 1347075; note: nearly all actives have a fitted effect of over 60% in size
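Cytotoxicity measured as CellTiter-Glo luminescence after 72 h at 37 C. Compound titrations were pinned onto drug-naive KB-3-1 parental adenocarcinoma cells grown in DMEM with 10% FBS, and normalized data fitted to concentration-response curves.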
HT1080NT lethal = kills 2HG-producing HT-1080-NT fibrosarcoma cells. HT-1080-NT fibrosarcoma viability, CellTiter-Glo ATP luminescence, 48 h. Potency, µM (series often up to 46.1 µM), for the others: at the highest dose activity, negative = less viability, most hits filed as cytotoxic. 1.6% of 360,000 active. AID 686970;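 note: NT is the 2HG producing partner of a matched IDH1 knockdown line; 0% = DMSO-treated cells and -100% = media-only wells without cells; nearly all actives have a fitted effect of over 55% in size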
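Compounds were tested in concentration-response format on HT-1080-NT cells for 48 hours at 37 degrees C. Cell viability came from CellTiter-Glo luminescence; curves were classified by r2, response magnitude and activity.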
DT40 TDP1 CPT = growth inhibition of DT40 Tdp1-/-;hTDP1 cells with camptothecin (screen for TDP1 inhibitors); chicken DT40 Tdp1-/-;hTDP1 cells + 20 nM CPT, ATP luminescence, 48 h; 12% of 420,000 active; Potency, µM (series often up to 46.2 µM), for inactives: at the highest dose activity change, negative = growth inhibition, actives largely listed as inhibitors; note: nearly all actives have a fitted effect of over 55% in size
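Cell growth measured by CellTiter-Glo luminescence after a minimum 48 h, 37 C compound exposure with 20 nM CPT in Tdp1-knockout DT40 cells stably expressing hTDP1, seeded 400/well; qHTS titration format.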
KB-V1 cytotox = kills drug-selected multidrug resistant KB-V1 cells. 3.4% of 400,000 active. Potency, µM (titrated, usually from 46.1 µM), usual class: cytotoxic. AID 1347076. KB-V1 MDR cells viability, CellTiter-Glo, 72 h; note: nearly all actives have a fitted effect of over 60% in size
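Readout: CellTiter-Glo luminescence, 10 min after addition. Cells: KB-V1 MDR subline, 72 h at 37 degrees C with compound. Analysis: corrected, normalized data fitted to concentration-effect curves.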
TDP1 cell noCPT = qHTS for Inhibitors of human tyrosyl-DNA phosphodiesterase 1 (TDP1): qHTS in cells in absence of CPT. DT40 Tdp1-/- hTDP1 cells, no CPT, ATP luminescence, 48 h. Potency, µM (titrated, usually from 46.2 µM), for inactives: top-dose activity change, negative = growth inhibition, actives largely listed as inhibitors. 15% of 420,000 active. AID 686978, 2013; note: nearly all actives have a fitted effect of over 55% in size
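Chicken DT40 Tdp1-/- cells stably complemented with human TDP1 were seeded at 400 cells/well with DMSO in place of 20 nM camptothecin. After compound pinning, cells grew at least 48 hr at 37 °C; viability read by CellTiter-Glo luminescence.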
HT1080 IDH1KD tx = kills HT-1080 cells with IDH1 knockdown; HT-1080 IDH1 knockdown viability, ATP luminescence, 48 h; Potency, µM (top dose mostly 46.1 µM), for the others: top-dose activity, negative = toxicity, hits mostly cytotoxic; 2% of 360,000 active; AID 686971;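 note: 0% = DMSO wells and -100% = cell-free medium wells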
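Knockdown cells (IDH1KD HT-1080) received compounds 2 h after plating at 750 cells/well and were kept 48 h at 37 °C in 5% FBS RPMI. A CellTiter-Glo luminescence read gave % activity for curve fitting.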
Starred values were filed as active, the others as inactive; i = inactive; ? = inconclusive; / = no result shown; [ ] = remark or other dose. Calls come from the whole dose curve; as a rule, active = well fitted curve in the direction sought with a large enough effect; inconclusive = small, poorly fitted or top-dose-only effect, or another doubt; inactive = no such curve, though single readings can be large; an effect the other way counts as inactive or inconclusive. Unless noted, % is set by controls: 0 for no effect and ±100 for the full control effect; potency is the fitted concentration of half-maximal effect.

SMILES | KB-3-1 tox | HT1080NT lethal | DT40 TDP1 CPT | KB-V1 cytotox | TDP1 cell noCPT | HT1080 IDH1KD tx
CC1=C(c2ccccc2)C(O)(c2ccccc2)C(C)C1=O (centres undefined) | ? | ? | 16µM* | ? | 16µM* | ?
COc1cccc(C2NC(=O)c3n[nH]c(-c4cccs4)c32)c1 (centres undefined) | i | / | ? | i | ? | /
NCCSC1CC(=O)N(Cc2ccc(F)cc2)C1=O (centres undefined) | i | 15% | -19% | i | -1% | 0%
N#Cc1cccc(C(=O)N(CCc2ccccc2)Cc2cccs2)c1 | i | -7% | ? | i | 26µM* | -13%
COc1ccccc1C(=O)NCC1CCN(c2ccc(S(=O)(=O)N3CCOCC3)cc2)CC1 | i | -9% | 21µM* | 15µM* | 23µM* | -24%
CC1CCN(CCCNc2cc(NCCO)c([N+](=O)[O-])c3nonc23)CC1 | i | 6% | 1% | i | -1% | 0%
O=C(Nc1nc(-c2ccccn2)cs1)c1ccc([N+](=O)[O-])o1 | ? | -18% | 4.1µM* | i | 2.6µM* | ?
COc1ccc(Cc2nc3ccc(C(=O)NCc4cc(C)no4)cc3o2)cc1 | i | 3% | -21% | i | -30% | 14%
Oc1ccc2ccccc2c1CNc1ccccc1 | i | 3% | ? | ? | ? | -17%
O=Cc1cn(CC(O)Cn2cc(C=O)c3ccccc32)c2ccccc12 | i | -6% | 1% | i | 4% | -12%
Cc1ccc(NC(=O)N2CCC(CN3CCCC3)CC2)c(C)c1 | / | / | 6% | / | 4% | /
CN(Cc1ccccc1)C(=O)c1[nH]cnc1C(=O)NCCCCCNC(=O)OC(C)(C)C | i | -3% | ? | i | 18µM* | -1%
COc1cccc(CNc2nc3cc(-c4cnn(Cc5ccccc5)c4)sc3c(=O)n2C)c1 | i | -13% | ? | i | ? | ?
O=C1c2ccccc2S(=O)(=O)c2cc(N3CCN(c4ccccc4)CC3)ccc21 | i | 5% | ? | ? | 16µM* | -1%
COc1ccc(-c2nc3cnc(N(C)C)nc3n(Cc3ccc(F)cc3)c2=O)cc1 | / | / | -8% | / | -1% | /
O=C(CSc1nc2[nH]c(=O)cc(O)c2s1)Nc1ccc(Cl)c(C(F)(F)F)c1 | i | -1% | -21% | ? | 21% | 0%
CCCCNC(=O)C(NC(=O)Cc1cc(C(F)(F)F)cc(C(F)(F)F)c1)C(=O)c1ccccc1 (centres undefined) | i | 1% | 29µM* | i | ? | 9%
O=C(Cn1cnc2c(cnn2-c2ccc(F)cc2)c1=O)N1CCN(c2ccccc2F)CC1 | i | -5% | -20% | 3.7µM* | -29% | -6%
Cc1ccc(N(C(=O)CNC(=O)c2ccco2)C(C(=O)NC2CCCC2)c2ccncc2)c(C)c1 (centres undefined) | i | 8% | 14% | i | 4% | 20%
CN(Cc1ccccc1)Cc1nc2c(c(=O)n(C)c(=O)n2C)n1CCCc1ccccc1 | i | 14% | 18µM* | 16µM* | 16µM* | 21%
CCCCCCCCCCCCCCCC[N+](C)(C)CCN(Cc1ccc(OC)cc1)c1ncccn1 | ? | 16µM* | 4µM* | i | 2.5µM* | 18µM*
COc1ccccc1NC(=O)c1nnn(CC(=O)Nc2cccc(SC)c2)c1N | ? | -9% | 1% | i | 0% | -6%
Cc1ccc(-c2nnc(SCC(=O)N(C)C)nc2-c2ccc(C)cc2)cc1 | i | 3% | ? | ? | 23µM* | -1%
CCc1ccccc1N(C)C(=O)c1cn(CC(C)C)c(=O)c2cc(OC)c(OC)cc12 | i | / | 10µM* | i | 10µM* | /
CN1C=Nc2c(ncn2C2CCC(CO)O2)C1O (centres undefined) | i | 15% | -23% | i | -12% | 19%
SMILES | KB-3-1 tox | HT1080NT lethal | DT40 TDP1 CPT | KB-V1 cytotox | TDP1 cell noCPT | HT1080 IDH1KD tx
Cc1ccc(NC(=O)Cn2nc(C)c([N+](=O)[O-])c2C)cc1C | i | 0% | -23% | i | -21% | -13%
CCN(CC)CCCNc1ncnc2ccccc12 | i | 1% | 5% | i | 1% | -5%
Cc1cccc(NC(=O)CSc2nc(-c3ccco3)nc3cc(=O)[nH]n23)c1 | i | / | -23% | i | -24% | /
C[n+]1ccc(/C=C/c2ccccc2O)c2ccccc21 | i | -6% | ? | ? | ? | ?
COc1ccccc1OC(C)C(=O)Nc1cccc(-c2nc3ccccc3s2)c1 (centres undefined) | i | / | 21µM* | i | 12µM* | /
Cc1ccc(-c2cn(-c3ccccc3)c(SCC(=O)NC3CCS(=O)(=O)C3)n2)cc1C (centres undefined) | i | 3% | ? | 3.7µM* | ? | 3%
COc1ccc(/C=C/C(=O)c2ccc3c(c2)OCCO3)cc1[N+](=O)[O-] | ? | 0% | ? | i | 15µM* | -11%
CC(C(=O)Nc1ccc(OC(F)(F)F)cc1)N1Cc2ccccc2C1=O (centres undefined) | i | / | -20% | i | -26% | /
COc1ccc(S(=O)(=O)c2nnn(-c3ccc(C)c(Cl)c3)c2C)cc1 | ? | / | ? | i | ? | /
O=C(CN(Cc1ccccc1)S(=O)(=O)c1cccc(C(F)(F)F)c1)NC1CCCCC1 | i | -9% | ? | 3.7µM* | ? | -7%
N#Cc1ccc(Oc2ccc(-c3nc4ccccc4nc3-c3ccccc3)cc2)cc1C#N | i | -9% | 9.2µM* | 21µM* | 18µM* | -11%
CCn1cc2nc(SCC(=O)Nc3ccc(F)cc3F)n(Cc3ccccc3)c(=O)c2n1 | i | 5% | 23µM* | i | ? | -5%
CCOC(=O)N1CCN(c2ccc(Cl)cc2)CC1 | i | 8% | -2% | i | -5% | 7%
Cc1cc2c(cc1C)-c1c(ssc1=Nc1ccc(S(N)(=O)=O)cc1)C(C)(C)N2 | i | ? | ? | i | 16µM* | ?
CCCCCCCCN1C(=O)[C@H](CC(=O)N2CCN(C(=O)OCC)CC2)C[C@@]2(C(=O)OCC)CCCC=C12 | i | ? | 16µM* | ? | ? | ?
NC1=NCCCC1 | / | / | 3.8µM* | / | 2.7µM* | /
